Measured values published in PubChem BioAssay AID588850 (Sanford-Burnham Center for Chemical Genomics, 2011).
The whole screen tested about 360,000 compounds, of which about 3,100 (0.86%) were called active. The full list was thinned out, with actives kept by preference. Unmarked numbers belong to inactive results.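 How the source made its calls: active means at least 50% inhibition at 5 µM, scaled per plate between neutral and stimulator controls; inactive means the rest.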

assay: NF-kB reporter blockers in CF airway cells – cell-based, GFP fluorescence, uHTS, primary screen (AID 588850); conditions: KKLEB NF-kB-GFP reporter, PAF-induced, GFP fluorescence overnight; at 5 µM; hits give high values;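 further: PAF is a Pseudomonas aeruginosa culture filtrate used as stimulus; plate controls were PAF-stimulated DMSO wells for no effect and unstimulated DMSO wells for full effect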

Question: For `C=CCSc1nsc(NC(=O)Nc2cccc(C(C)=O)c2)n1`, which inhibition is on record?
Answer: The inhibition was 86.3% (active).

Question: With `Cc1cc(=O)c2ccc(NC(=O)c3ccccc3)cc2[nH]1` as the compound, how does the inhibition read?
Answer: Its inhibition is 3.1%.

Question: Which inhibition does the source give for `Cc1onc(NC(=O)c2ccc([N+](=O)[O-])o2)c1Br` here?
Answer: The inhibition was 27.3%.

Question: Which inhibition does the source give for `CCOC(=O)N1CCN(C(=O)c2ccccc2SCC(=O)NCC2CCCCC2)CC1` here?
Answer: The inhibition was -2%.

Question: For `CC(C)C(=O)Nc1c2c(nn1-c1ccccc1)CSC2`, which inhibition is on record?
Answer: The inhibition was 7%.

Question: For `Cc1ccc(Cn2c(C)c(C(=O)NCc3ccccc3C(F)(F)F)sc2=O)cc1`, which inhibition is on record?
Answer: Its inhibition is -26.2%.

Question: Which inhibition does the source give for `CC(C(=O)O)n1cnc2sc3c(c2c1=O)CCCC3` (stereo not given) here?
Answer: Its inhibition is 12.1%.

Question: For `O=c1ccc2c(-c3ccccc3S(=O)(=O)O)c3ccc(O)c(O)c3oc-2c1O`, which inhibition is on record?
Answer: The inhibition was 22%.

Question: For `Cc1ccc(S(=O)(=O)NNC(=O)/C=C/c2cccc(F)c2)cc1`, which inhibition is on record?
Answer: Its inhibition is -21.5%.

Question: For `CCOP(=O)(OCC)C(Cc1ccccc1)N=C(c1ccccc1)c1ccccc1` (stereo not given), which inhibition is on record?
Answer: Its inhibition is 2.4%.

Question: Which inhibition does the source give for `CCN(CC(=O)Nc1cc(Cl)ccc1C)C(=O)CSCc1ccc(C)cc1` here?
Answer: The inhibition was -25.2%.

Question: For `CC1(C)CCSC(/C=C/c2ccccc2)=N1`, which inhibition is on record?
Answer: Its inhibition is 55.9% (active).

Question: Which inhibition does the source give for `CC(=O)Nc1ccc(SCC(=O)NC(=O)c2ccc(Cl)cc2)cc1` here?
Answer: Its inhibition is -19.2%.

Question: With `O=C(NNC(=O)c1ccc(-n2cncn2)c([N+](=O)[O-])c1)c1ccccc1` as the compound, how does the inhibition read?
Answer: Its inhibition is 14.4%.

Question: For `COc1ccc(Br)cc1CN1CCN(C(=O)c2cccc(OC)c2OC)CC1`, which inhibition is on record?
Answer: The inhibition was 18.7%.

Question: With `C#CCN(C[C@H]1[C@H](OC(=O)NC2CCCC2)[C@H](OC(=O)NC2CCCC2)C[C@H]2C(=O)N(c3ccccc3)C(=O)[C@@H]12)S(=O)(=O)c1ccc(C)cc1` as the compound, how does the inhibition read?
Answer: Its inhibition is 15.8%.

Question: With `c1csc(-c2nnc(COc3ncnc4sccc34)o2)c1` as the compound, how does the inhibition read?
Answer: Its inhibition is 18.1%.

Question: For `COc1ccc2[nH]c(=O)c(CN(Cc3cccnc3)S(=O)(=O)c3ccccc3F)cc2c1`, which inhibition is on record?
Answer: The inhibition was 82.1% (active).

Question: For `CN(CC(=O)NNC(=O)CNC(=O)c1ccccc1Cl)S(=O)(=O)c1ccc(Cl)cc1`, which inhibition is on record?
Answer: The inhibition was 60.5% (active).

Question: Which inhibition does the source give for `CC1=C(C)CC(C(=O)NNC(=O)c2ccccc2O)C(C(=O)O)C1` (stereo not given) here?
Answer: The inhibition was -2.9%.

Question: With `CN1CCCN(C(=O)C2CCCCC2)CC1` as the compound, how does the inhibition read?
Answer: Its inhibition is -5.1%.

Question: Which inhibition does the source give for `CCN(Cc1ccccc1)C(=O)CCS(=O)(=O)c1ccc2c(c1)oc(=O)n2C` here?
Answer: The inhibition was -2.4%.

Question: With `O=C(CCCCCCCC(=O)N1CCCCC1)N1CCCCC1` as the compound, how does the inhibition read?
Answer: The inhibition was -8.3%.

Question: For `C=C(C)CNC(=O)c1ccc(OC2CCN(C(=O)COC)CC2)cc1`, which inhibition is on record?
Answer: The inhibition was 13.1%.

Question: Which inhibition does the source give for `Cc1ccc(OC(=O)c2cncc(Br)c2)c(C)c1` here?
Answer: The inhibition was 1.1%.

Question: Which inhibition does the source give for `CNCC(O)c1ccc(O)c(O)c1` (stereo not given) here?
Answer: Its inhibition is 12.4%.

Question: For `CC1(C(=O)O)CCCN(C(=O)/C=C/c2ccccc2)C1` (stereo not given), which inhibition is on record?
Answer: The inhibition was -1.6%.

Question: With `O=C(Nc1ccncc1)c1c(F)cccc1F` as the compound, how does the inhibition read?
Answer: Its inhibition is 81.6% (active).

Question: Which inhibition does the source give for `CC(C)(C)C1CCC(C(=O)NCC(c2cccs2)N2CCOCC2)CC1` (stereo not given) here?
Answer: The inhibition was 21.5%.

Question: Which inhibition does the source give for `COc1ccccc1CC(NC(C)=O)C(=O)NC1CCN(C(=O)Nc2ccccc2Cl)CC1` (stereo not given) here?
Answer: The inhibition was 2.1%.

Question: With `Cc1noc(C)c1S(=O)(=O)Nc1cc(C(F)(F)F)ccc1N1CCOCC1` as the compound, how does the inhibition read?
Answer: The inhibition was 2.4%.

Question: For `CCOC(=O)N1CCN(C(=O)c2nn(-c3ccc(C)cc3)c(=O)c3c2c2ccccc2n3C)CC1`, which inhibition is on record?
Answer: The inhibition was -7.7%.

Question: With `CCOC(=O)N1CCC(Nc2c(NCCCN3CCN(c4ccc(OC)cc4)CC3)c(=O)c2=O)CC1` as the compound, how does the inhibition read?
Answer: Its inhibition is -6.5%.

Question: With `Cc1[nH]c(=O)c(C(=O)/C=C/c2ccccc2)c2c1CCCC2` as the compound, how does the inhibition read?
Answer: The inhibition was 51.1% (active).

Question: Which inhibition does the source give for `CN1CCc2c(sc3c2c(NCc2ccco2)nc2nnnn23)C1` here?
Answer: Its inhibition is -14.3%.

Question: For `O=C(COC(=O)c1ccc(Cl)nc1)NCc1ccc2c(c1)OCO2`, which inhibition is on record?
Answer: Its inhibition is -9.2%.

Question: With `O=C(CSc1nc(C2CC2)nc2ccccc12)Nc1ccc2c(c1)OCCO2` as the compound, how does the inhibition read?
Answer: The inhibition was 42.7%.

Question: Which inhibition does the source give for `COc1ccc(N(C)C(=O)CCS(=O)(=O)c2cccc3nsnc23)cc1` here?
Answer: Its inhibition is -4%.

Question: With `COc1cc(C2c3cc4c(cc3C(O)C3COC(=O)C23)OCO4)cc(OC)c1OC` (stereo not given) as the compound, how does the inhibition read?
Answer: Its inhibition is 50.8% (active).

Question: With `Brc1ccc2ncnc(NCc3cccnc3)c2c1` as the compound, how does the inhibition read?
Answer: Its inhibition is 57% (active).

Question: Which inhibition does the source give for `O=C(NNC(=O)c1ccccc1O)c1ccccc1O` here?
Answer: Its inhibition is 61.7% (active).

Question: With `Cc1ccc(Cc2cnc(N)s2)o1` as the compound, how does the inhibition read?
Answer: Its inhibition is 4.4%.

Question: With `NC(=O)CSc1nnc(-c2cccc(S(=O)(=O)N3CCOCC3)c2)o1` as the compound, how does the inhibition read?
Answer: Its inhibition is -5.1%.

Question: Which inhibition does the source give for `Cc1nn(-c2ccccc2)c(Cl)c1/C=N/NC(=O)c1nn(C)cc1[N+](=O)[O-]` here?
Answer: The inhibition was 52% (active).

Question: Which inhibition does the source give for `C=CCOc1ccccc1CNn1c(C)n[nH]c1=S` here?
Answer: Its inhibition is 5.7%.

Question: With `NC(=S)c1ccc(C(N)=S)o1` as the compound, how does the inhibition read?
Answer: Its inhibition is 14.6%.

Question: With `NC(=O)c1ncn([C@@H]2O[C@H](CNCc3cnc(N4CCOCC4)s3)[C@@H](O)[C@H]2O)n1` as the compound, how does the inhibition read?
Answer: The inhibition was -11.1%.

Question: Which inhibition does the source give for `CC(=O)N1c2ccc(S(=O)(=O)NCCC(=O)N(C)C3CCCCC3)cc2CC1C` (stereo not given) here?
Answer: Its inhibition is 3.2%.

Question: With `CCOC(=O)C(=Cc1ccccc1OC)C(=O)OCC` as the compound, how does the inhibition read?
Answer: The inhibition was 26.4%.

Question: Which inhibition does the source give for `CC1CCCC(NC(=O)COC(=O)c2ccccc2C(=O)N(C)C2CCCCC2)C1C` (stereo not given) here?
Answer: The inhibition was 17.7%.

Question: For `CCCCOc1ccc(C(=O)NCC(=O)OCC(=O)N2CCN(S(=O)(=O)c3ccc(C)cc3C)CC2)cc1`, which inhibition is on record?
Answer: The inhibition was -0.3%.

Question: Which inhibition does the source give for `CCOc1ccc(NC(=O)CSc2ncnc3c2sc2ccccc23)cc1` here?
Answer: The inhibition was 5.6%.

Question: Which inhibition does the source give for `COc1ccccc1-n1nnnc1S(=O)(=O)Cc1ccc(Cl)cc1` here?
Answer: The inhibition was 85.9% (active).

Question: Which inhibition does the source give for `O=C(c1c(F)cccc1F)N1CCN(c2ncc(Br)cn2)CC1` here?
Answer: The inhibition was -1.3%.

Question: With `CC(=O)c1ccc(NC(=O)C(C)N(C)CC(=O)Nc2ccccc2Cl)cc1` (stereo not given) as the compound, how does the inhibition read?
Answer: The inhibition was 2.6%.

Question: For `Cc1ccc2occ(/C=N/NC(=O)c3ccccc3C)c(=O)c2c1`, which inhibition is on record?
Answer: The inhibition was 71% (active).

Question: With `COc1ccc(CNC(=O)C[C@H]2C[C@H](C(=O)N3CCOCC3)[C@@]3(CCC4CCCC4)c4[nH]c5ccc(Cl)cc5c4CCN3C2=O)cc1OC` as the compound, how does the inhibition read?
Answer: The inhibition was 8.2%.

Question: For `Cn1c(=O)c2c(ncn2CC(=O)N/N=C/c2cn[nH]c2-c2ccc(F)cc2)n(C)c1=O`, which inhibition is on record?
Answer: The inhibition was -32.9%.

Question: For `O=C(Nc1ccc2oc(-c3ccccc3F)nc2c1)c1ccco1`, which inhibition is on record?
Answer: The inhibition was -15%.

Question: With `CC(c1ccco1)N(C(=O)COc1ccccc1[N+](=O)[O-])c1ccccn1` (stereo not given) as the compound, how does the inhibition read?
Answer: Its inhibition is 8.2%.
